Reference: PubChem BioAssay AID504847 (National Center for Advancing Translational Sciences (NCATS), 2011)
Several values for one entry are separate records, joined by “and”; a condition that tells them apart may be missing. Equal entries are not always repeated. About 3,700 (0.93%) of roughly 400,000 compounds were called active. Another 3% or so got no clear call; they are omitted. Calls follow the shape of the dose curve; as a rule, active = well fitted inhibition curve with a large enough effect; inconclusive = small, poorly fitted or top-dose-only effect, or another doubt; inactive = no such curve, though single readings can be large or run the other way. Many of the other results were omitted from the sample, so actives are more common in it than they were.

The molecules below were run against Vitamin D3 receptor (Homo sapiens) (UniProt P11473) (assay: Inhibitors of the vitamin D receptor (VDR): qHTS). Settings: VDR-SRC2-3 peptide fluorescence polarization, 2 h; max response, negative = inhibition: hits give low values.
Outline: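 VDR–SRC2-3 interaction, FP format. Cmpds 23 nl via pintool, brief spin, 2 h ambient incubation.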
% is scaled to controls: 0 for no effect and ±100 for the full control effect; potency is read from the fitted curve at half-maximal effect.

Vitamin D3 receptor (Homo sapiens), sequence (P11473 whole entry, looked up): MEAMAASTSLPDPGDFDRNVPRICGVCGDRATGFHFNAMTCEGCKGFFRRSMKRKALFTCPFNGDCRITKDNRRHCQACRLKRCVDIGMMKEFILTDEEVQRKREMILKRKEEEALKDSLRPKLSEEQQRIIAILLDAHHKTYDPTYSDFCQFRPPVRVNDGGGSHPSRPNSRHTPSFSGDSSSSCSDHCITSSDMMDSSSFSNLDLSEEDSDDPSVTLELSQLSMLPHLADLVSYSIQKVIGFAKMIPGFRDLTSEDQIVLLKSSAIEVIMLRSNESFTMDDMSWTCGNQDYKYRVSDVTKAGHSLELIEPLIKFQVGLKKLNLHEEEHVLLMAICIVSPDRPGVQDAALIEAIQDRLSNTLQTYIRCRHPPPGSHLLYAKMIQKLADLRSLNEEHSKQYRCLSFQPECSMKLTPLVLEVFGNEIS

Max response, negative = inhibition, inactive:
CCOC(=O)c1cc(NC(=O)c2ccc(F)cc2)c(=O)n2c1oc1ccccc12 4.45%
COc1ccc(S(=O)(=O)NCc2cccn2Cc2cccc(C)c2)cc1 -9.31%
Cc1cccc(NC(=O)C2CCCN2S(=O)(=O)c2cccc3nsnc23)c1C (centres undefined) -10.9%
CSc1nc(Nc2ccc(F)cc2)cc(-c2ccccc2)n1 5.7%
COc1ccc(-c2nc3nc(C)cc(C)n3c2Nc2c(C)cccc2C)cc1 -18.2%
CCOc1cccc(NC(=O)CSc2ncc(-c3ccc(Cl)cc3)[nH]2)c1 -19.8%
Cc1ccc(N2CCN(C(=O)c3cccs3)CC2)c(C)c1 7.64%
COc1cc(C(=S)N2CCOCC2)cc(OC)c1OC(=O)c1cc([N+](=O)[O-])cc([N+](=O)[O-])c1 -18.9%
CCN(CC)S(=O)(=O)c1ccc2c(c1)nc(CN(C)C(=O)Nc1ccc(Cl)cc1)n2C 11%
O=[N+]([O-])c1ccccc1SNc1ccccn1 -25%
Cc1ccccc1-c1nc(CS(=O)(=O)CC(=O)Nc2cc(Cl)cc(Cl)c2)c(C)o1 13%
COc1ccccc1CNc1ncnc2ccc(-c3ccc4c(c3)OCO4)cc12 -6.36%
CC/C(O)=N\S(=O)(=O)c1ccc(N=NN(C)C)cc1 15.8%
COc1ccc2c(c1)C=C(C(=O)NCc1cc(Br)ccc1OC)CO2 8.92%
COc1ccc(CCN2C(=O)C(C)=C(C)C2=O)cc1OC -14.3%
Cc1ccc(C(=O)Nc2nc(-c3ccccc3)ns2)cc1 2.63%
CCc1nn(CC(=O)Nc2cccc(C)c2C)c(=O)c2cc3sccc3n12 -8.74%
O=C(c1cc(-c2ccc(O)cc2)on1)N1CCOCC1 4.52%
Cc1oc2ncnc(N3CCOCC3)c2c1C(=O)NCCc1ccccc1 9.03%
COc1ccnc2c1c(=O)n(Cc1cccc(F)c1)c(=O)n2C 0.374%
O=C(c1cccnc1)N(Cc1ccccc1)C(=O)c1cccnc1 -6.19%
CC(C)[C@@H](NC(=O)OC(C)(C)C)C(=O)NCC1CCC(C(=O)N[C@@H](Cc2ccccc2)C(=O)O)CC1 (some centres undefined) -5.18%
CC(C)(C)OC(=O)C1=C(CO)CS[C@@H]2[C@H](NC(=O)Cc3ccccc3)C(=O)N12 -17.3%
Oc1c(C(c2ccccc2Cl)N2CCOCC2)sc2nc(-c3ccco3)nn12 (centres undefined) 10.6%
CC(C)(C)C(=O)CSc1nc2ccccc2o1 -1.66%
COc1cc(C(=O)N2CCN(c3ccc(Nc4ccc(C)cc4)nn3)CC2)cc(OC)c1OC 13.1%
COc1ccc(S(=O)(=O)Nc2ccccc2C(=O)N2CCCC2)cc1C 4.61%
CCOc1ccc(N(C)S(=O)(=O)c2cc(-c3cnc(C)o3)ccc2OC)cc1 -2.82%
Cc1cccc(C)c1Nc1c(-c2ccccc2O)nc2ncccn12 11.5% and -13.4%
N#Cc1c(-c2ccc(F)cc2)nc(-c2ccccc2)[nH]c1=O 13.1%
Cc1sc2ncn(CC(=O)N3CCN(c4ccc(F)cc4)CC3)c(=O)c2c1S(=O)(=O)N1CCN(c2ncccn2)CC1 -10.1%
C/C(Nc1ccc2oc(=O)ccc2c1)=C1/C(=O)CC2[C@@H]1C2(C)C (some centres undefined) -29.7%
CCOC(=O)c1ccccc1N1C(=O)C2Sc3[nH]c(=O)sc3C(/C=C/c3ccccc3)C2C1=O (centres undefined) -26.2%
CCOC(=O)c1c(NC(=O)Cc2coc3ccc(CC)cc23)sc2c1CCC2 2.49%
Cc1ccc(Cn2cc(CCC(=O)NCc3ccc(OC(C)C)cc3)c3ccccc32)cc1 7.91%
CC1(C)Cc2ccccc2-c2[nH]c(=S)[nH]c(=O)c21 -2%

Potency, active:
CCOC(=O)c1c(NC(=O)C2(C)Cc3ccccc3C(=O)O2)sc2c1CCCC2 (centres undefined) 79.4 µM
CCCCS(=O)(=O)c1oc(-c2cccs2)nc1S(=O)(=O)c1ccccc1 10 µM
CSc1nc(C)cc(SC(C(C)=O)C(=O)Nc2ccccc2)n1 (centres undefined) 79.4 µM
Oc1c(Cl)cc(Cl)c(Cl)c1Cc1c(O)c(Cl)cc(Cl)c1Cl 44.7 µM
Cc1ccc(C(=O)N2CCCC2)c(F)c1F 44.7 µM
O=C(/C=C/Sc1ncn[nH]1)c1ccc(Cl)cc1 39.8 µM
CCOc1ccc(N(Cc2ccccc2)C(=O)c2nc(S(C)(=O)=O)ncc2Cl)cc1 12.6 µM
Cc1cc(C)cc(Oc2nc3c(C)cccn3c(=O)c2/C=C(\C#N)C(=O)NC2CCS(=O)(=O)C2)c1 (centres undefined) 20 µM
